Experimental data as given in PubChem BioAssay.
Active and inactive are the calls of the source.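 How the source made its calls, unless noted: active means percent response above 42, roughly 3 SD of non-fluorescent test compounds; inactive means the rest.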

Key:
[1] = inhibitors of CD8+ T cell-vesicle binding, pilot screen, LFA-1/ICAM-1 modulator project, MLPCN validation set, flow cytometry (AID 2523;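 active means response below a set limit, under 55% cells CD8-positive and vesicle-bound, and CD8 cells' 90th-percentile brightness under 279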;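 on vesicle binding response: mean PE anti-B7-1 fluorescence of CD8+ cells relative to row control; 100% = QL9-loaded vesicles with DMSO vehicle in the same plate row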); conditions: 2C mouse CD8+ T cells, at 7 µM, stronger effect = lower value; double positive events: measured here: CD8+/vesicle+ event percentage
[2] = target: Integrin beta-1 (Homo sapiens) + Integrin alpha-4 (Homo sapiens) (UniProt P13612+P05556); assay: inhibition of HUTS-21 binding to VLA-4, pilot screen, VLA-4 allosteric modulator project, U937 cells, HUTS-21 mAb, flow cytometry, validation set (AID 2674;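 active means inhibition above 50%, about 3 SD of the validation set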;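 further: antibody binding induced by the VLA-4 ligand LDV present at three times its Kd; 0% = LDV ligand with antibody and no compound and 100% = antibody without LDV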); conditions: HUTS-21 LIBS mAb binding, at 6.7 µM, stronger effect = higher value, binding induced by LDV ligand
Integrin beta-1 (Homo sapiens) + Integrin alpha-4 (Homo sapiens), sequence (P05556 whole entry, looked up): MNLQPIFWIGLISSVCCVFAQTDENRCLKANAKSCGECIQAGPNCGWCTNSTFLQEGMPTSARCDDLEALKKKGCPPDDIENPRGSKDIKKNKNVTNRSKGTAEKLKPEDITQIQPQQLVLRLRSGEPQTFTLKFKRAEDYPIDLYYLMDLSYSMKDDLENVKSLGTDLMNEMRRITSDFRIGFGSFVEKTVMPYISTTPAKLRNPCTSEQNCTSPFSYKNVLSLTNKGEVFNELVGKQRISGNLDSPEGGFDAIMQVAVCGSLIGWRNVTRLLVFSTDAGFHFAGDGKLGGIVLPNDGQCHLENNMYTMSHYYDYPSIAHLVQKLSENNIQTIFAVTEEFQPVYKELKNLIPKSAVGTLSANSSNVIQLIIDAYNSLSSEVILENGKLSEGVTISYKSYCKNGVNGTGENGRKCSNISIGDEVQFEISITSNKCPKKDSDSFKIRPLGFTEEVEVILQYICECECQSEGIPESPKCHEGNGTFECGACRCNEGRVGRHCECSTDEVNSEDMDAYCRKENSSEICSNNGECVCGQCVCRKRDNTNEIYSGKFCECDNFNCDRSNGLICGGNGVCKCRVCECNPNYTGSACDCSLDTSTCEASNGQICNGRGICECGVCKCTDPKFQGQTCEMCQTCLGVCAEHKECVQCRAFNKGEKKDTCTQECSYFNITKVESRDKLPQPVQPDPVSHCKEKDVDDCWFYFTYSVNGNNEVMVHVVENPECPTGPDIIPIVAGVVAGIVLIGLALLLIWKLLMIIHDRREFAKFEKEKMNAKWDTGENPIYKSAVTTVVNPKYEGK
Integrin beta-1 (Homo sapiens) + Integrin alpha-4 (Homo sapiens), sequence (P13612 whole entry, looked up): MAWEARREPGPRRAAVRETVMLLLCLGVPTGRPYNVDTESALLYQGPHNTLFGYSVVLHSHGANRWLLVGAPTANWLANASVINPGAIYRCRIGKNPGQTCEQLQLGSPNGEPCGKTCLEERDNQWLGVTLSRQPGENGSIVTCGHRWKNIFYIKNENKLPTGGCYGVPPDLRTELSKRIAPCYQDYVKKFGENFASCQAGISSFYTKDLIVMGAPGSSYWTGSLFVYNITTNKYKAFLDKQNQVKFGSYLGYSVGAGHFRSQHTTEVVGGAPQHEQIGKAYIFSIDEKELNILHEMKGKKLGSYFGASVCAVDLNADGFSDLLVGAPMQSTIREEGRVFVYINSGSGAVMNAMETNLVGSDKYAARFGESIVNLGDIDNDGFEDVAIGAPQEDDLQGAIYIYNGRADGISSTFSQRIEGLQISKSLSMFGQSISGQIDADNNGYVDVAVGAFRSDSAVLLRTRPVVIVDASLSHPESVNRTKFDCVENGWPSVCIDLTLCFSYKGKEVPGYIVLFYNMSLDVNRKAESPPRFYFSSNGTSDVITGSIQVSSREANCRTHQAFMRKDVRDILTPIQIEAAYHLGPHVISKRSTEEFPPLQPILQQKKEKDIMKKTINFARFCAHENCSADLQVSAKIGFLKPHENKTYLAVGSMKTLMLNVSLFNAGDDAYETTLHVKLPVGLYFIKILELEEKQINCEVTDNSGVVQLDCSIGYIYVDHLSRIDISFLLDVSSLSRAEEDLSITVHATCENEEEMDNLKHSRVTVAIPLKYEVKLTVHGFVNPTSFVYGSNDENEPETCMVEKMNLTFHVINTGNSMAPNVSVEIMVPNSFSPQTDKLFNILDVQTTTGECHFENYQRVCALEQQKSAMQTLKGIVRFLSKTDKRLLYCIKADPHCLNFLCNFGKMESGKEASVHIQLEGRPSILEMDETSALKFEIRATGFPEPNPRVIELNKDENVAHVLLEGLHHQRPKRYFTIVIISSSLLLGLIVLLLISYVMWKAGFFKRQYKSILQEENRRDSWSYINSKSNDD

[3] = superoxide lowering in aged yeast cells, pilot screen, validation compound set (AID 2706;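 active means superoxide response below 65% of plate, a cut near 3 SD across the whole screen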;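 further: yeast exposed to compound for one week at 30 degrees C before staining; 100% = mean of all compound wells on the same plate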); conditions: S. cerevisiae aging, superoxide DHE fluorescence; at 10 µM, stronger effect = lower value
[4] = target: Beta-adrenergic receptor kinase 1 (Homo sapiens) (UniProt P25098); assay: GRK2 binders displacing RNA aptamer, biochemical, validation, human GRK2, bead flow cytometry (AID 488806;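 active means aptamer binding inhibition above 30%, about 3 SD of noise from non-fluorescent compounds; inactive means inhibition at or below 30%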); conditions: bead-bound GRK2, FAM-aptamer displacement, at 10 µM, stronger effect = higher value
Beta-adrenergic receptor kinase 1 (Homo sapiens), sequence (P25098 whole entry, looked up): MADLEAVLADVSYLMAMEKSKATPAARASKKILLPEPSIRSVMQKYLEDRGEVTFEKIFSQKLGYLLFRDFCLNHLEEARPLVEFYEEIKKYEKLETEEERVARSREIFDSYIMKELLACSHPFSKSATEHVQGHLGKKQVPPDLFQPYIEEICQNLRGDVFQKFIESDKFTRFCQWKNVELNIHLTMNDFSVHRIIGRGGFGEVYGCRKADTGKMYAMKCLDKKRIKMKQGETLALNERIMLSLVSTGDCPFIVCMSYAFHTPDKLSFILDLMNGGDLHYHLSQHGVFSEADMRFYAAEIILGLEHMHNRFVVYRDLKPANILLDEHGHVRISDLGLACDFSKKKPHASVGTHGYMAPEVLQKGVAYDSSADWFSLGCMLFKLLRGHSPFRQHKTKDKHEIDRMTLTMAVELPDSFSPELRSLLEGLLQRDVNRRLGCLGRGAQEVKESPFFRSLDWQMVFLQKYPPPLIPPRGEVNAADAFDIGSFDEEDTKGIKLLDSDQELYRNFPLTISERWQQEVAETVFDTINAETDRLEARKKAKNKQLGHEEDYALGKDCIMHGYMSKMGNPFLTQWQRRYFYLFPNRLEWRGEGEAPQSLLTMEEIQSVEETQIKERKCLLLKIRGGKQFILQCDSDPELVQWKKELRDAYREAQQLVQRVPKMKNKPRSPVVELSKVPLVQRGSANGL

[5] = target: Beta-2 adrenergic receptor (Homo sapiens) (UniProt P07550); assay: beta2AR agonists driving receptor internalization, pilot screen, cell-based, FAP fluorogen, flow cytometry, validation set (AID 504459); conditions: Am2.2-beta2AR cells, FAP surface receptor flow cytometry; at 10 µM; stronger effect = higher value;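 further: agonist-driven loss of surface beta2AR via internalization measured by FAP dye flow cytometry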
Beta-2 adrenergic receptor (Homo sapiens), sequence (P07550 whole entry, looked up): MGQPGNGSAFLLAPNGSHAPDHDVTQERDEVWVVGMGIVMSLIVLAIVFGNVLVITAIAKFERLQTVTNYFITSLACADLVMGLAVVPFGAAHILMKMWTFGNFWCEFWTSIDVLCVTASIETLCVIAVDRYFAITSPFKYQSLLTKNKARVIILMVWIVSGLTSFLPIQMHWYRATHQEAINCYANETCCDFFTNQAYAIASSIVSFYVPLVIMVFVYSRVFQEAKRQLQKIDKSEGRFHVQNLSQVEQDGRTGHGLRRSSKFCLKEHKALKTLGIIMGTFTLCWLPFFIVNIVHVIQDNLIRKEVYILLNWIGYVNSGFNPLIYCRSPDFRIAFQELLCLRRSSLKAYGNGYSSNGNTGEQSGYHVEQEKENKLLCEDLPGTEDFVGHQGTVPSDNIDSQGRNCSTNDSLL

[6] = target: AP-2 complex subunit beta (Homo sapiens) (UniProt P63010); assay: inhibitors of arrestin peptide binding to AP2, pilot screen, biochemical, validation set, GST-AP2 beads, flow cytometry (AID 504541;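 active means inhibition above 54%, about 3 SD of non-fluorescent compounds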;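 further: AP2 carries R879A mutation and is captured from E. coli lysate; bead-bound FITC arrestin peptide fluorescence measuring arrestin peptide binding to AP2; 0% = DMSO wells and 100% = excess unlabeled arrestin peptide control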); conditions: FITC arrestin peptide, at 10 µM, stronger effect = higher value, AP2 beta2 appendage fragment, R879A mutant
AP-2 complex subunit beta (Homo sapiens), sequence (P63010 whole entry, looked up, the tested form may be a part, one chain of several): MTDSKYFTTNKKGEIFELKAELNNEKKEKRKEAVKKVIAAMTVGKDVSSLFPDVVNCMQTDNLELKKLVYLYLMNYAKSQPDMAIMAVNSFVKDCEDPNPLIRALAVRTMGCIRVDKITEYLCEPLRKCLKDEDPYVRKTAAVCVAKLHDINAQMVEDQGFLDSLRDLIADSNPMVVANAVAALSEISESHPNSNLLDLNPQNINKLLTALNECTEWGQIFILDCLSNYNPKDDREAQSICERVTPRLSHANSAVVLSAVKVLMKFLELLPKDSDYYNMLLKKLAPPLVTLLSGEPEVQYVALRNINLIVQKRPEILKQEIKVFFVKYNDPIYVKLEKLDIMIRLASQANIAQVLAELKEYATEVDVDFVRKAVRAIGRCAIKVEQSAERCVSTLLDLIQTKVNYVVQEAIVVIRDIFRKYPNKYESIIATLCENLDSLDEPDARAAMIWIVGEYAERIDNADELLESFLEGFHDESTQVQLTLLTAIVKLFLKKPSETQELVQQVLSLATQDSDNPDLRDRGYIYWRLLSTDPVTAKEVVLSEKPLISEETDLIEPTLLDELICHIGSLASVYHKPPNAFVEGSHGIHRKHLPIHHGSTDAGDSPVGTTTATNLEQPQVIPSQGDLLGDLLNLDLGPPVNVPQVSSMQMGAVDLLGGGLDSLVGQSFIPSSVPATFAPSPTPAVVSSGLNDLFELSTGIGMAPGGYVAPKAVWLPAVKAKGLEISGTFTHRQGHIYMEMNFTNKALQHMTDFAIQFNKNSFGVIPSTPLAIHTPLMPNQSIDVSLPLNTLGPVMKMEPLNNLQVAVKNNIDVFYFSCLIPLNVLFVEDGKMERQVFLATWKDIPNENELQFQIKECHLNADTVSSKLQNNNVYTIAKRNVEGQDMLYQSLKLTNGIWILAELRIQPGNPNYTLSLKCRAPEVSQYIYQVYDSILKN

[7] = yeast V-ATPase proton transport modulators, S. cerevisiae, pHLuorin, HTS validation (AID 504600; in the data active means response above about 15%;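 further: plate controls were DMSO for no effect and reference compound for full effect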); conditions: S. cerevisiae pHLuorin cytosolic pH, at 10 µM, stronger effect = higher value
[8] = test system: anti-desmoglein-3 scFv antibody binding to human DSG3; assay: inhibitors of anti-DSG3 scFv binding to DSG3, pilot screen, biochemical, validation compound set, bead-based, flow cytometry (AID 588368;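 active means binding below the plate cutoff, the plate median minus 3 SD, with a reading above zero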;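 further: signal is the median channel fluorescence of bead-bound GFP antibody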); conditions: Protein G beads, DSG3-Fc, scFv-GFP binding, at 10 µM, stronger effect = lower value
[9] = inhibitors of fungal efflux pumps CDR1, CDR2, MDR1, pilot screen, validation compound set, multiplex, phenotypic (AID 588506;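 active means efflux inhibition above 0.42, the validation set average plus 4 SD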;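 further: Nile Red retained in cells so higher fluorescence means more efflux inhibition; 0 = negative control wells and 1 = enniatin B 25 µM full block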); conditions: S. cerevisiae pump-expressing triplex, Nile Red efflux flow cytometry; at 10 µM; stronger effect = higher value; the pumps come from Candida albicans
[10] = target: ATP-binding cassette sub-family B member 6 (Homo sapiens) (UniProt Q9NP58); assay: ABCB6 transporter inhibitors, pilot screen, K562-ABCB6 cells, flow cytometry, validation set (AID 588550;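 active means inhibition above the screen-wide mean plus 3 SD, about 51%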;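 further: 0% = DMSO wells and 100% = benzethonium chloride 70 µM positive control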); conditions: K562-ABCB6 porphyrin accumulation, 1 h, at 10 µM, stronger effect = higher value
ATP-binding cassette sub-family B member 6 (Homo sapiens), sequence (Q9NP58 whole entry, looked up): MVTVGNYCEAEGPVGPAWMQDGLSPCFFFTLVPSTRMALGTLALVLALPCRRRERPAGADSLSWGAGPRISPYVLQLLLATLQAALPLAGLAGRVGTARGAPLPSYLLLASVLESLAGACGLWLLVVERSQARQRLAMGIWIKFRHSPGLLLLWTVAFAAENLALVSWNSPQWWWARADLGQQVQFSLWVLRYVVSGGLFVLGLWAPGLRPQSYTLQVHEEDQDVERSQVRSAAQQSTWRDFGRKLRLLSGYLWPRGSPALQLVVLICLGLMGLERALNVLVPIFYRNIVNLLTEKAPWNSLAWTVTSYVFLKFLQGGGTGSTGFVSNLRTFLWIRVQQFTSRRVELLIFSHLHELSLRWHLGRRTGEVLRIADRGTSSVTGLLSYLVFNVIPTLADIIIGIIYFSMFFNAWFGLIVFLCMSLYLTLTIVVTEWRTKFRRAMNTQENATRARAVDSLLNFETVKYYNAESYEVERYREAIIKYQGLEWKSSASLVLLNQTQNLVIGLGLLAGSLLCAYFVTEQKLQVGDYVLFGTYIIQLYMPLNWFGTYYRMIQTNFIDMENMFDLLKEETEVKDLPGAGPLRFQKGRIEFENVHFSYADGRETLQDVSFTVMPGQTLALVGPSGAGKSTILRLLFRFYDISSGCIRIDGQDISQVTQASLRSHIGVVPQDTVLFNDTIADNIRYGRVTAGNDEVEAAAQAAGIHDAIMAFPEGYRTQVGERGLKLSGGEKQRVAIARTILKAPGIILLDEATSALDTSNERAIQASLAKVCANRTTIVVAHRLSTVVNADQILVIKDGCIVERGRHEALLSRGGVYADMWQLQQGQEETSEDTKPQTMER

[11] = promoters of myeloid differentiation in arrested cells, primary screen, cell-based, GFP/MAC1 double positive, flow cytometry, validation set (AID 588685;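 active means differentiation response of at least 50%, scaled between solvent and reference control, from cells with both markers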;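 further: compound exposure lasts four days before antibody staining and flow analysis; 0% = DMSO wells and 100% = 5 µM fulvestrant positive control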); conditions: ER-HoxA9 marrow cells, stronger effect = higher value, normalized: vehicle 0, fulvestrant 100

CC(C)CC(=O)OC1C(N2CCOCC2)c2c(ccc(/C=C/C(=O)N3CCOCC3)c2O)OC1(C)C (configuration not stated)
active: response [5] 84.7% | differentiation response [11] 53.6%
inactive: vesicle binding response [1] 158% | inhibition [2] -3.16% | superoxide response (% of plate) [3] 101% | aptamer binding inhibition [4] -1% | inhibition [6] 35% | response [7] -2.63% | binding (% of control) [8] 108% | efflux inhibition (fraction of control) [9] 0.37 | inhibition [10] 5%
57.1%: double positive events [1]

Cn1c2ccc(CC(=O)O)cc2c2cc(CC(=O)O)ccc21
inactive: vesicle binding response [1] 244% | inhibition [2] 10.5% | superoxide response (% of plate) [3] 92.3% | aptamer binding inhibition [4] 3% | response [5] -8.9% | inhibition [6] 2.08% | response [7] 1.83% | binding (% of control) [8] 101% | efflux inhibition (fraction of control) [9] -0.21 | inhibition [10] 6% | differentiation response [11] 8.8%
61.4%: double positive events [1]

Oc1ccc(Oc2ncc(Cl)cc2Cl)cc1
61.9%: double positive events [1]
inactive: vesicle binding response [1] 223% | inhibition [2] -3.67% | superoxide response (% of plate) [3] 73.7% | aptamer binding inhibition [4] 2% | response [5] -11% | inhibition [6] -4.55% | response [7] 8.39% | binding (% of control) [8] 107% | efflux inhibition (fraction of control) [9] 0.12 | inhibition [10] 6% | differentiation response [11] -12.9%

COc1ccc(C(=O)NC(=O)NC2(C(Cl)(Cl)Cl)OCCO2)cc1
inactive: vesicle binding response [1] 214% | inhibition [2] -21.6% | superoxide response (% of plate) [3] 86.9% | aptamer binding inhibition [4] 4% | response [5] -20.1% | inhibition [6] 13.5% | response [7] -0.88% | binding (% of control) [8] 94.7% | efflux inhibition (fraction of control) [9] 0.12 | inhibition [10] 9% | differentiation response [11] -2.03%
60.6%: double positive events [1]

CNc1nc(Nc2ccccc2)nc(OCC(F)(F)F)n1
64.8%: double positive events [1]
inactive: vesicle binding response [1] 135% | inhibition [2] 6.95% | superoxide response (% of plate) [3] 98.2% | aptamer binding inhibition [4] -3% | response [5] -3.68% | inhibition [6] 44.3% | response [7] -7.15% | binding (% of control) [8] 101% | efflux inhibition (fraction of control) [9] -0.185 | inhibition [10] -3% | differentiation response [11] 4.2%

C/C(NC(=O)c1cccs1)=C1\C(=O)C[C@@H]2[C@H]1C2(C)C
inactive: vesicle binding response [1] 193% | inhibition [2] 0.59% | superoxide response (% of plate) [3] 102% | aptamer binding inhibition [4] -8% | response [5] -39.8% | inhibition [6] -13% | response [7] -6.85% | binding (% of control) [8] 105% | efflux inhibition (fraction of control) [9] -0.04 | inhibition [10] 9% | differentiation response [11] -11.9%
56.1%: double positive events [1]

COc1ccc(C(=O)[C@H]2[C@H]3C(=O)N(c4ccccc4)C(=O)[C@H]3C3C=CC=NN32)cc1 (some centres not stated)
62.9%: double positive events [1]
inactive: vesicle binding response [1] 227% | inhibition [2] -7.79% | superoxide response (% of plate) [3] 96.9% | aptamer binding inhibition [4] 3% | response [5] 0.22% | inhibition [6] 28.5% | response [7] -6.05% | binding (% of control) [8] 99.8% | efflux inhibition (fraction of control) [9] 0.01 | inhibition [10] -9% | differentiation response [11] -8.96%

COCc1cc(=O)[nH]c(Nc2nc3ccccc3o2)n1
62.6%: double positive events [1]
inactive: vesicle binding response [1] 117% | inhibition [2] -7.93% | superoxide response (% of plate) [3] 86.3% | aptamer binding inhibition [4] 3% | response [5] -16.5% | inhibition [6] -0.3% | response [7] 6.3% | binding (% of control) [8] 108% | efflux inhibition (fraction of control) [9] 0 | inhibition [10] 4% | differentiation response [11] 6.83%

COc1cc2c(cc1O)CCN(C(=O)c1ccco1)C2C (configuration not stated)
59.4%: double positive events [1]
inactive: vesicle binding response [1] 242% | inhibition [2] 5.03% | superoxide response (% of plate) [3] 98.4% | aptamer binding inhibition [4] -1% | response [5] 0.24% | inhibition [6] 14.6% | response [7] 0.13% | binding (% of control) [8] 97.4% | efflux inhibition (fraction of control) [9] 0.22 | inhibition [10] 4% | differentiation response [11] 8.8%

CCc1ccc(/C=C2\SC(=S)N(CCC(=O)N3CCN(C)CC3)C2=O)cc1
inactive: vesicle binding response [1] 275% | inhibition [2] -16.8% | superoxide response (% of plate) [3] 90.8% | aptamer binding inhibition [4] -1% | response [5] 39.6% | inhibition [6] -7.8% | response [7] -6.7% | binding (% of control) [8] 101% | efflux inhibition (fraction of control) [9] 0.3 | inhibition [10] 2% | differentiation response [11] 10.4%
56.3%: double positive events [1]

COc1cccc(OC)c1C(=O)Nc1nc2ccc([N+](=O)[O-])cc2s1
60.8%: double positive events [1]
inactive: vesicle binding response [1] 91.9% | inhibition [2] -14.5% | superoxide response (% of plate) [3] 101% | aptamer binding inhibition [4] -2% | response [5] 4.56% | inhibition [6] 10.3% | response [7] 1.22% | binding (% of control) [8] 101% | efflux inhibition (fraction of control) [9] 0.005 | inhibition [10] 8% | differentiation response [11] -3.11%
